# Screens (PubChem)
# Compounds with a hit are over-represented: about 2.5% of the library has one in this group of screens.
# Mito fusion act = qHTS Assay for Small Molecule Inhibitors of Mitochondrial Division or Activators of Mitochondrial Fusion; S. cerevisiae fusion-defective mutant growth rescue, CellTiterGlo 48 h; actives 0.23% (n = 320,000); AID 485298, 2010; Potency, µM (series often up to 46.1 µM), for inactives: at the top dose growth rescue (activation), most hits filed as activators; also: potency is read from the fitted curve at half-maximal effect; % of control where 0% means no effect; nearly all actives have a fitted effect of over 45% in size
#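 Temperature-sensitive fusion-defective S. cerevisiae (e.g. fzo1-1, mgm1-5) were grown with compound in YPEG medium (3% ethanol, 3% glycerol) for 48 hours at 37C. Growth rescue was measured as viability by CellTiterGlo luminescence after 10 minutes at ambient.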
# pAkt inh = HTS Assay for Inhibitors of Akt Phophorylation: Primary Screen; Neuro2A IGF-stimulated pAkt S473 HTRF, 20 min; stronger effect = lower value; activity change, % for hits at 50 µM; actives 0.32% (n = 360,000); AID 651550, 2012; in the data active = activity change below about -80%; inconclusive = mostly about -51% to -80%; also: % is scaled to controls: 0 for no effect and ±100 for the full control effect
#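 Single-point screen (50 µM final compound) in Neuro2A cells stimulated 20 min with 6 nM IGF at 37 deg C. After lysis, Ser473-phosphorylated Akt read by HTRF (ex 330 nm, em 615/665 nm) as the 665/615 ratio.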
# CCT chaperon mod = High-Throughput Screening for Modulators of Cytosolic Chaperonin Activity | actives 0.3% (n = 360,000) | activity change, % (test concentration not listed), hits read low | purified chaperonin ATPase assay, HTRF ADP detection, 30 min; in the data active = activity change below about -30%; also: % is scaled to controls: 0 for no effect and ±100 for the full control effect
#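 Enzyme 40 or 20 nM (batch-dependent) in Tris pH 7.4/KCl/MgCl2/DTT; cpd 76 uM single point; ATP 10 uM; 30 min 37 °C; Transcreener ADP HTRF detection, 30 min RT; ratio 665/615.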
# TDP43 rescue = qHTS of TDP-43 Inhibitors; TDP-43 expressing yeast growth rescue, BacTiter-Glo, 24 h; actives 1.8% (n = 410,000); Potency, µM (doses to about 46.1 µM), for inactives: at the highest dose growth rescue (activation), actives largely listed as activators; AID 652104, 2013; also: potency is read from the fitted curve at half-maximal effect; % of control where 0% means no effect; nearly all actives have a fitted effect of over 50% in size
#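 Readout is BacTiter-Glo luminescence of cell growth, so inhibitors register as activators. TDP-43-expressing yeast at OD600=0.02 in galactose medium, after raffinose pregrowth to mid-log, were incubated with compound for 24 hr at 30 deg C.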
# aSyn yeast inh = qHTS of alpha-syn Inhibitors; Yeast expressing alpha-synuclein, growth rescue, BacTiter-Glo, 24 h; AID 652106, 2013; Potency, µM (doses to about 46.1 µM), for inactives: top-dose growth rescue (activation), usual class: activators; actives 0.14% (n = 370,000); also: potency is read from the fitted curve at half-maximal effect; % of control where 0% means no effect; nearly all actives have a fitted effect of over 65% in size
#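 Readout is rescue of growth in alpha-synuclein-expressing yeast, so inhibitors of toxicity appear as activators. Growth after 24 hr at 30 deg C in galactose medium is quantified by luminescence.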
# Apoferritin bind = qHTS Assay for Identification of Novel General Anesthetics | Ferritin light chain (Equus caballus), P02791 | actives 0.074% (n = 350,000) | Potency, µM (series often up to 77.5 µM), without a hit: at the top dose activity change, negative = displacement, actives largely listed as inhibitors | apoferritin/1-aminoanthracene competitive binding, fluorescence; also: potency is read from the fitted curve at half-maximal effect; % is scaled to controls: 0 for no effect and ±100 for the full control effect; nearly all actives have a fitted effect of over 20% in size
# Target sequence (P02791 2-175 limits assumed): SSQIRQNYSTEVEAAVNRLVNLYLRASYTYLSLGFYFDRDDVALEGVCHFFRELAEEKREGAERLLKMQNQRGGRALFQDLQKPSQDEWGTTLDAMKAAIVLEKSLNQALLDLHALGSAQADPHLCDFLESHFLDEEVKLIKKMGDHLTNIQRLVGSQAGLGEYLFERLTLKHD
#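 Horse-spleen apoferritin (10 uM) in 50% saturated 1-aminoanthracene in PBS was incubated 10 min at room temperature with compound. Fluorescence (ex 380, em 535 nm) was normalized to free and bound 1-AMA, with concentration-response fitted by a four-parameter Hill equation.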
# Numbers without * were called inactive; i = inactive; ? = inconclusive; . = no result shown; [ ] = dose if it differs, or a comment. Unless noted, calls follow the shape of the dose curve; as a rule, active = well fitted curve in the direction sought with a large enough effect; inconclusive = small, poorly fitted or top-dose-only effect, or another doubt; inactive = no such curve, though single readings can be large; an effect the other way counts as inactive or inconclusive.
SMILES,Mito fusion act,pAkt inh,CCT chaperon mod,TDP43 rescue,aSyn yeast inh,Apoferritin bind
CC(C)c1ccc(OCC(=O)N(Cc2cccs2)C2CCS(=O)(=O)C2)cc1 (centres undefined),.,.,.,20.3%,.,-6.6%
O=C1C(=O)N(C2CCN(C(=O)c3cccc(Cl)c3)CC2)CCN1Cc1ccc(F)cc1,.,.,.,11.5%,.,-13.6%
CN(C)Cc1nc(-c2cn(C)c3ccccc23)no1,.,.,.,.,.,-6.9%
Cc1ccc(C)c(Nc2cc(C)nc(-c3ccccc3O)n2)c1,?,i,-0.7,14.1µM*,-17.5%,-10.4%
COc1ccccc1C1NC(=O)c2n[nH]c(-c3cccs3)c21 (centres undefined),.,.,.,0.0%,.,-5.0%
CC(=O)ON(C(C)=O)c1ccc(/C=C2\C=Cc3ccccc32)cc1,.,.,.,.,-15.9%,.
COc1cccc(CN2CC(C(=O)N(C)Cc3nc(C)cs3)CCC2=O)c1 (centres undefined),3.3%,i,-30.9*,1.5%,5.7%,-8.2%
Cc1nc(-c2ccccc2)cc(-c2ccccc2)n1,.,i,0.9,28.6%,6.7%,.
CC(=O)c1sc(=S)n(Cc2ccccc2)c1C,12.5%,i,-1.6,12.6µM*,0.4%,-17.5%
COc1ccc(S(=O)(=O)N2CCN(C(=O)c3ccco3)CC2)c(C)c1C,1.0%,i,-0.5,22.4µM*,1.0%,-8.1%
Nc1ccc(/C=C/c2cccc3cccnc23)cc1,.,.,.,.,4.5%,.
CCOC(=O)c1sc(N)c(C(=O)Nc2ccccc2)c1C,1.8%,i,-1.2,12.6µM*,-7.0%,-7.7%
Clc1ccccc1Nc1ncnc2c1nnn2Cc1ccccc1,-1.7%,i,-2.5,-8.1%,-6.0%,?
Cc1cc(Cl)c2oc(C(=O)N3CCN(c4cccc(C)n4)CC3)c(C)c2c1,-5.5%,i,-1.6,?,17.9%,-20.7%
COc1cccc(Nc2nnc(SCC3CCCCO3)s2)c1 (centres undefined),1.1%,i,0.4,10µM*,-0.1%,?
C/C=C(/CC[C@@H](C)[C@H]1CCC2C3=CC[C@H]4[C@H](C)[C@@H](O)CC[C@]4(C)C3CC[C@@]21C)C(C)C (some centres undefined),.,.,.,.,.,-13.8%
CC1CCc2c(sc(NC(=O)c3cccs3)c2C(=O)O)C1 (centres undefined),-42.1%,i,-0.4,-2.9%,-20.8%,-3.3%
Cc1cc(C)c(S(=O)(=O)NCCn2ccc3ccccc32)c(C)c1,?,i,0.2,12.6µM*,?,-15.7%
O=C(NCc1ccc(F)cc1)c1ccc(CSCc2cccc(Cl)c2)o1,.,.,.,22.4µM*,.,-3.3%
CCNC(=O)C1=C(O)c2sccc2N(C)S1(=O)=O,-4.9%,i,-1.1,8.91µM*,6.2%,5.6%
Clc1cccc(N2CCN(Cc3nnc(-c4ccccc4)o3)CC2)c1,?,i,0.0,11.2µM*,7.9%,-4.5%
Cc1cc2c(c(Sc3ccccc3)n1)C(=O)OC2,?,.,-1.3,3.16µM*,.,1.1%
COc1ccccc1-c1nn2c(C3COc4ccccc4O3)nnc2s1 (centres undefined),27.0%,.,0.5,10µM*,.,?
O=C(Nc1ccc(N2CCN(C(=O)c3ccccc3)CC2)c(Cl)c1)c1ccc(Br)o1,17.7%,-86.0%*,2.4,?,-0.8%,1.0%
O=C(c1ccco1)N1CCN(S(=O)(=O)c2c(Cl)cccc2Cl)CC1,2.9%,i,0.6,15.8µM*,8.3%,-6.7%
SMILES,Mito fusion act,pAkt inh,CCT chaperon mod,TDP43 rescue,aSyn yeast inh,Apoferritin bind
CCOC(=O)c1nnc2c(-c3ccc(Cl)cc3)c(C)nn2c1C,.,.,.,0.0%,.,?
COCCN(Cc1cn(C)nc1-c1ccccc1F)C(C)C,5.62µM*,i,3.4,-24.0%,-1.6%,-6.2%
CCOC(=O)C1=C(C)OC(N)=C(C#N)C1c1ccccc1 (centres undefined),-1.1%,i,-2.3,-1.1%,-4.1%,-3.0%
COc1ccc2c(c1)CC=C1C2CCC2(C)C(=O)C(=NO)CC12 (centres undefined),.,i,0.4,11.2µM*,6.2%,.
O=C(Nc1ncc2c(n1)-c1ccccc1CC2)c1cccs1,1.3%,i,1.4,?,-12.3%,-13.6%
Cc1[nH]c(-c2ccc(F)cc2)cc1C(=O)N1CCN(c2ccccc2)CC1,32.8%,i,1.0,17.8µM*,?,-10.6%
CCn1cc(C(=O)NC(=S)Nc2ccccc2Br)cn1,-6.1%,i,0.7,14.1µM*,-0.5%,?
Cc1cc(C)n(S(=O)(=O)c2ccc(Cl)cc2)n1,1.2%,i,1.9,21.6%,2.6%,-13.7%
CC(Oc1cccc(Cl)c1)C(=O)Nc1ccc([N+](=O)[O-])cn1 (centres undefined),19.0%,i,-3.0,12.6µM*,-3.4%,-3.9%
Clc1cccc(NCc2nnc(SCc3ccccc3)o2)c1,?,i,-0.2,0.0%,4.6%,?
CC(C)C(=O)N1CCN(c2ccc([N+](=O)[O-])c(NC(C)c3ccccc3)c2)CC1 (centres undefined),?,i,0.3,20µM*,-0.6%,-23.2%
Cc1ccc2c(c1)/C(=C/c1ccccc1)C(=O)N2,-6.4%,i,1.2,?,?,-8.6%
Cc1cccc(C(=O)N2CCc3cc(CNC(=O)CSc4ccccc4)ccc32)c1,.,.,.,-0.3%,.,-6.6%
CN(C)c1ccc(/C=C/c2ccnc3cc(Cl)ccc23)cc1,.,.,.,.,0.9%,.
COc1cc2c(cc1OC)C(c1cc(-c3cc(Cl)ccc3Cl)oc1C)=NCC2,.,.,.,.,0.6%,.
CC1=C(C(=O)O)N2C(=O)[C@@H](NC(=O)[C@@H](N)c3ccccc3)[C@@H]2SC1,.,.,.,.,.,8.2%[29.3 µM]
CC1Nc2ncnc(N3CCc4ccccc4C3)c2N(Cc2ccc(Br)cc2)C1=O (centres undefined),6.4%,i,-1.4,11.2µM*,?,.
Nc1ccc(O)cc1C(=O)OCC(=O)C12CC3CC(CC(C3)C1)C2,-0.4%,i,-0.7,25.9%,0.3%,31.6µM*
Cc1ccc(Nc2ccc([N+](=O)[O-])cn2)cc1Cl,8.4%,i,-0.7,0.891µM*,-0.4%,?
CC(=O)NC1C(O)O[C@H](C(=O)O)[C@@H](O)[C@@H]1O (some centres undefined),.,.,.,.,.,-9.6%
Cc1ccc(C2N=C(Nc3nc4ccccc4o3)NC3=C2C(=O)CC(C)(C)C3)cc1 (centres undefined),.,.,.,.,0.9%,.
O=C(NCCSCc1c(F)cccc1Cl)Nc1ccccc1,-21.5%,i,1.1,-6.7%,10.0%,-17.0%
